From PubChem BioAssay (NCI)
Several values for one entry are separate records, joined by “and”; a condition that tells them apart may be missing. Identical values can stand only once. The panel holds about 79,000 compounds, 15% with a hit somewhere; the sample as a whole holds those more often. Activity calls are given as the source filed them. Cut-off read from the data, not from the text of the source: active = growth inhibition above about 70%; inactive = the rest.

Legend:
[1] = NCI Yeast Anticancer Drug Screen. Data for the rad50 strain (AID 155);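 note: 0% = growth of vehicle-only cultures of the same strain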; details: S. cerevisiae rad50 strain growth inhibition; at 50.0 µM; hits give high values
How it was run: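 Cells are treated with compound, grown, and their growth is then scored against vehicle-only cultures of the same repair-deficient yeast strain.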

[2] = NCI Yeast Anticancer Drug Screen. Data for the mec2-1 strain (AID 157); details: S. cerevisiae mec2-1 strain, at 50.0 µM, hits give high values
How it was run: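 Growth inhibition is read against vehicle-treated controls after compound exposure of the mec2-1 yeast strain, which is defective in DNA damage repair or cell cycle control.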

[3] = NCI Yeast Anticancer Drug Screen. Data for the sgs1 mgt1 strain (AID 161);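 note: 0% = growth of cultures given vehicle only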; details: S. cerevisiae sgs1 mgt1 strain, at 50.0 µM, hits give high values
How it was run: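 Yeast cells carrying a defined DNA-repair defect were exposed to test compounds. Growth inhibition was measured relative to vehicle-treated controls.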

[4] = NCI Yeast Anticancer Drug Screen. Data for the cln2 rad14 strain (AID 165);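 note: 0% = growth equal to vehicle treated cultures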; details: S. cerevisiae cln2 rad14 strain, at 50.0 µM, hits give high values
How it was run: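 Growth inhibition, relative to vehicle-treated controls, is the read-out. The test organism is a yeast strain with defined genetic alterations, cln2 rad14.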

[5] = NCI Yeast Anticancer Drug Screen. Data for the bub3 strain (AID 167); details: S. cerevisiae bub3 mutant strain, at 50.0 µM, hits give high values
How it was run: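 Part of a panel of yeast mutants defective in DNA damage repair or cell cycle regulation. Each strain is grown with compound, and inhibition is calculated relative to solvent-treated cultures.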

[6] = NCI Yeast Anticancer Drug Screen. Data for the mlh1 rad18 strain (AID 175); details: S. cerevisiae mlh1 rad18 strain growth inhibition; at 50.0 µM; hits give high values
How it was run: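 Cells of a genetically altered yeast strain, deficient in DNA damage repair, were treated with compound. Their growth was then compared with that of vehicle-treated cultures to give inhibition.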

Measured: growth inhibition

CC1(C)CC(N)C(=O)c2ccccc21 (centres undefined)
inactive: [1] 7.25% | [2] -20.6% | [3] -5.6% | [4] 14.2% | [5] -4.4% | [6] 29%

CC1=C[C@H]2O[C@@H]3[C@H](O)[C@@H](O)[C@](C)(C2(COC(=O)CCl)CC1)[C@@]31CO1 (some centres undefined)
active: [1] 87% | [2] 89.7% | [3] 87.7% | [4] 90.2% | [5] 88.5%

O=[N+]([O-])c1ccc(OCc2ccc(COc3ccc(S(=O)(=O)F)cc3)cc2)c(Cl)c1
inactive: [1] -0.6% | [2] -8.15% | [3] -2.3% | [4] -6.35% | [5] -7.6% | [6] -7.5%

CCOC(=O)C(CC(C)C)NC(=O)C(N)Cc1ccc(N(CCCl)CCCl)cc1 (centres undefined)
inactive: [1] -2.4% | [2] -8.9% | [3] -27.1% | [4] -17.6% | [5] -30.1%

O=NNc1nc2ccccc2[nH]1
inactive: [1] 6.5% | [2] -0.65% | [3] 2.05% | [4] -24.6% | [5] -6.95% | [6] 8.85%

CCC[CH2][Sn]1([CH2]CCC)[O]C(=O)c2ccc(N)cc2[O]1
active: [1] 87.3% | [2] 92.5% | [3] 89.5% | [4] 89.4% | [5] 89.1% | [6] 89.8%

O=S(=O)(c1ccccc1)N1C2CCCC21 (centres undefined)
inactive: [1] 14.1% | [2] 2.55% | [3] 7.05% | [4] -2.75% | [5] 7.5%

Cc1ccc2c(O)c3c(cc2c1)C(=O)c1c2c(cc(O)c1C3=O)C1(C)OC(O2)C(O)C(N(C)C)C1O (centres undefined)
active: [1] 86.7% | [2] 87.9% | [3] 90.9% | [4] 87.7% | [5] 87.8%

CC(C)(C)C1(C)CN(N=O)C(=O)O1 (centres undefined)
inactive: [1] -5.05% | [2] -9.7% | [3] -9.5% | [4] -26.1% | [5] 5.85% | [6] -15.5%

CC(C)[C@]12O[C@H]1[C@@H]1O[C@]13[C@]1(O[C@H]1C[C@H]1C4=C(CC[C@@]13C)C(=O)OC4)[C@@H]2O
inactive: [1] 4.6% | [2] 2.9% | [3] -20.1% | [4] -5.1% | [5] -17.2%

COc1cc(CCN(C)C)c([N+](=O)[O-])cc1OC
inactive: [1] 7.9% | [2] 21.6% | [3] 19.3% | [4] 17% | [5] 0.2%

CCC1(O)C(=O)OCc2c1cc1n(c2=O)Cc2cc3ccc(C=O)cc3nc2-1 (centres undefined)
inactive: [1] 39.5% | [2] 19% | [3] -17.5% | [4] 2.3% | [5] -24.7%

CCOP(=O)(OCC)/C(C#N)=C/c1ccc(C#N)cc1
inactive: [1] 30.6% | [2] 15.8% | [3] 10.8% | [4] 12.3% | [5] 14.7% | [6] 55.2%

[C-]#[O+].[C-]#[O+].[C-]#[O+].[C-]#[O+].[C-]#[O+].[C-]#[O+].[C-]#[O+].[C-]#[O+].[C-]#[O+].[C-]#[O+].[Mn].[Mn]
inactive: [1] -21.1% | [2] -12.6% | [3] -15.2% | [4] -71.6% | [5] 4.45% | [6] -25.9%

NC(N)=NCCN=C(N)N
inactive: [1] -2.7% | [2] -30.1% | [3] -29.6% | [4] -24.1% | [5] -53.2% | [6] -9.15%

CCC(CO)N=Cc1ccccc1O.CCC(CO)N=Cc1ccccc1O.[Ni] (centres undefined)
inactive: [1] 40% | [2] 1.3% | [3] 31.9% | [4] -44.1% | [5] 8.7%

COc1ccc2nc3cc(Cl)ccc3c(NCCCN(CCCl)CCCl)c2c1
inactive: [1] 51% | [2] 19.2% | [3] 37.2% | [4] 34.2% | [5] 7.6%

CC(C)C(=O)[O-].CC(C)C(=O)[O-].N.N.N.N.[Co+3].[O-][Cl+3]([O-])([O-])[O-]
inactive: [1] -17.1% and -29.1% | [2] 4% and 16.6% | [3] -54% and -56.5% | [4] 9.9% and 23.4% | [5] -6.75% and -12.6% | [6] -11.2% and -8.35%

CC(C)CCC[C@@H](C)[C@H]1CC[C@H]2[C@@H]3CC=C4C[C@@H](OC(=O)F)CC[C@]4(C)[C@H]3CC[C@]12C
inactive: [1] 19.9% | [2] 20.6% | [3] 42.5% | [4] 35.9% | [5] 26.9%

O=C([O-])CC(=O)[O-].[NH-][C@@H]1CCCC[C@H]1[NH-].[Pt+4]
inactive: [1] -14.2% | [2] -15.5% | [3] -24.5% | [4] -25.1% | [5] -24.5%

CC[C@@]1(O)C(=O)OCc2c1c(Cl)c1n(c2=O)Cc2cc3ccccc3nc2-1
inactive: [1] -21.1% | [2] -23.9% | [3] -5.85% | [4] 17.7% | [5] -28.5% | [6] -70%

C[C@]12CCC(=O)N[C@@H]1CC[C@@H]1[C@@H]2CC[C@]2(C)[C@@H](OC(=O)COc3ccc(N(CCCl)CCCl)cc3)CC[C@@H]12
inactive: [1] 0.45% | [2] 4.7% | [3] 0.15% | [4] 11.8% | [5] 5.75% | [6] -12.8%

C(=NC1CCCCC1)c1c[nH]c2ccccc12
inactive: [1] -24.9% | [2] -39.6% | [3] -5.05% | [4] 4.7% | [5] -27.5% | [6] -17.8%

C[C@]12Cc3cnc(-c4ccccc4)nc3C[C@@H]1CC[C@@H]1[C@@H]2CC[C@@]2(C)[C@H]1CC[C@]2(C)O
inactive: [1] 23.6% | [2] 25.1% | [3] 13.1% | [4] 9.55% | [5] 39.5% | [6] 20.1%

Cc1c([N+](=O)[O-])cc(C(C)(C)C)c(O)c1[N+](=O)[O-]
active: [3] 72.2% | [6] 70.6%
inactive: [1] 60.6% | [2] 63.1% | [4] 43.5% | [5] 27.1%

CN(C)c1ccc2c(c1)Cc1ccccc1-2
inactive: [1] 1% | [2] -8.65% | [3] 18.2% | [4] -24.1% | [5] 44% | [6] -25.8%

CC(Cl)[N+](=O)[O-] (centres undefined)
inactive: [1] 15.4% | [2] -10.2% | [3] 2.55% | [4] 16.9% | [5] 9% | [6] 1.9%

[CH3][Sn]([CH3])([CH3])[O][N+](=O)[O-]
inactive: [1] 25.6% | [2] 2.65% | [3] 44.6% | [4] 2.55% | [5] 48.7% | [6] 18.9%

O=[N+]([O-])c1cccc(/C=C/c2ccc(S(=O)(=O)F)cc2)c1
active: [1] 97.5% | [2] 93.8% | [3] 96.8% | [4] 93.8% | [5] 97.2% | [6] 97.3%

COP1(=S)OCC(C(C)(C)C)CO1 (centres undefined)
inactive: [1] 7.1% | [2] 1.2% | [3] -2.1% | [4] -14.4% | [5] 25.9% | [6] -3.55%

CN1CCc2cc3c(cc2C1)OCO3
inactive: [1] -22.9% and -14.8% | [2] 2.5% and -16.9% | [3] -12.9% and 8.55% | [4] -22.6% and 7.65% | [5] -5.85% and 2.45% | [6] -17.9% and 28.6%

CCCC(C)C1(C)C(=O)NC(=O)N(C)C1=O (centres undefined)
inactive: [1] 4.35% | [2] 18.1% | [3] 0.15% | [4] 11.8% | [5] 1.05% | [6] -11.9%

FC(F)(F)C1(F)N(Cc2ccccc2)C1(F)C(F)(F)F (centres undefined)
inactive: [1] 9.1% | [2] -7.5% | [3] -10.3% | [4] -6.65% | [5] 7% | [6] -9.95%

C1CSCCO1.[Cu+2].[O-][Cl+3]([O-])([O-])O
inactive: [1] -7.6% | [2] -10.6% | [3] -0.4% | [4] -36.8% | [5] -37% | [6] -13.8%

N#CNc1nnnn1-c1ccccc1 (tested in a mixture with another compound)
inactive: [1] 7.7% | [2] 9.35% | [3] 0.55% | [4] 44.4% | [5] 11.8% | [6] -16.9%
